Some test systems named below: HCT-15 colon; HT29 colon; SNB-75 CNS; SNB-19 CNS; U251 CNS; PC-3 prostate; SK-MEL-5 melanoma; UACC-62 melanoma; LOX IMVI melanoma; SK-MEL-28 melanoma; SK-MEL-2 melanoma; EKVX NSCLC; SN12C renal; UO-31 renal; TK-10 renal; ACHN renal; CAKI-1 renal; CCRF-CEM leukemia; MOLT-4 leukemia.
Holding throughout (experiment): NCI-60 one-dose screen, 48 h (100 = growth as untreated, 0 = no growth, -100 = all killed)
Holding throughout (details): 10 µM unless noted

Compounds without any hit were thinned out: in the full panel of roughly 83,000, 20% have a hit.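 Method: cells in 96-well plates; compound added at one concentration; 48 h incubation; percent growth measured; values under 10 scored active.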 Values without a mark were called inactive. Activity calls are given as the source filed them.

In the case of `COc1cc2nc(-c3ccc(Cl)cc3)cc(OCCCN3CCC(O)CC3)c2cc1OC`, the growth with HCT-15 colon was 19%; with HT29 colon, 16.8%; in the assay with SNB-75 CNS, 39.6%; in the assay on SNB-19 CNS it was 73.4%; in the assay with U251 CNS, 54.5%; in the assay on PC-3 prostate it was 41.7%. The growth was -30% (active) in the assay with SK-MEL-5 melanoma; -24.7% (active) in the assay with UACC-62 melanoma; -53.3% (active) with LOX IMVI melanoma; 70% in the assay on SK-MEL-28 melanoma; 75.8% in the assay on SK-MEL-2 melanoma; 56.7% with EKVX NSCLC. Also, the growth in the assay on SN12C renal was 36.6%; in the assay on UO-31 renal, 51.3%; with TK-10 renal, 92.2%; with ACHN renal, 35.1%; in the assay with CAKI-1 renal it was -5.22% (active); in the assay with CCRF-CEM leukemia it was 57.5%. Besides, the growth with MOLT-4 leukemia was 44.1%.
In the case of `COc1cc(NC(C)CCCNC(=O)CCC(=O)NCCCNCCCCCCCCNCCCNC(=O)CCC(=O)NCCCC(C)Nc2cc(OC)cc3cccnc23)c2ncccc2c1` (configuration not stated), the growth with HCT-15 colon is 108%; with HT29 colon, 67.5%; in the assay on SNB-75 CNS, 54.2%; in the assay on SNB-19 CNS, 57.9%; in the assay with U251 CNS it was 35.1%; in the assay with PC-3 prostate, 77.6%. Moreover, the growth with SK-MEL-5 melanoma was 97.1%; in the assay on UACC-62 melanoma it was 84.2%; in the assay on LOX IMVI melanoma, 35.7%; in the assay with SK-MEL-28 melanoma, 78.1%; with SK-MEL-2 melanoma it was 78.4%; in the assay on EKVX NSCLC, 79.6%. Also, the growth with SN12C renal is 42.9%; with UO-31 renal, 91.4%; in the assay with TK-10 renal, 82.6%; in the assay with ACHN renal, 88.9%; with CAKI-1 renal it was 95.1%; in the assay on CCRF-CEM leukemia, 58.9%. Moreover, the growth in the assay on MOLT-4 leukemia was 76.4%.
As for `CC(C)(C)c1ccc(NS(=O)(=O)c2ccc3nc(NC(=O)c4cnccn4)[nH]c3c2)cc1`, the growth was 28.6% in the assay with HCT-15 colon; 11% in the assay on HT29 colon; -30.3% (active) in the assay with SNB-75 CNS; 40% in the assay with SNB-19 CNS; 35.3% with U251 CNS; 28.3% in the assay with PC-3 prostate. In addition, the growth in the assay with SK-MEL-5 melanoma was 13.4%; in the assay with UACC-62 melanoma it was 40.4%; in the assay on LOX IMVI melanoma, 40.4%; with SK-MEL-28 melanoma, 45.8%; in the assay on SK-MEL-2 melanoma it was 45.3%; with EKVX NSCLC, 58.6%. For the same molecule, the growth in the assay with SN12C renal was 44.3%; in the assay on UO-31 renal, 36.1%; in the assay with TK-10 renal, 57.4%; with ACHN renal, 39.6%; with CAKI-1 renal, 21.7%; in the assay on CCRF-CEM leukemia it was 7.84% (active). Moreover, in the assay with MOLT-4 leukemia, the growth was 27.7%.
Consider `COc1cc2c(c(O)c1Br)C(=O)c1c(O)cc(C[C@H](C)O)cc1[C@H]2[C@H]1c2cc(C[C@H](C)O)cc(O)c2C(=O)c2c1cc(OC)c(Br)c2O`, for which the growth in the assay with HCT-15 colon is 8.27% (active); in the assay on HT29 colon it was 11%; in the assay with SNB-75 CNS, -6.83% (active); in the assay on SNB-19 CNS it was 18.1%; with U251 CNS, 10.3%; in the assay with PC-3 prostate, 16.2%. Further, the growth in the assay on SK-MEL-5 melanoma is -74.1% (active); with UACC-62 melanoma, 4.54% (active); in the assay on LOX IMVI melanoma it was 4.77% (active); in the assay on SK-MEL-28 melanoma, 31.8%; in the assay on SK-MEL-2 melanoma it was -38.2% (active); in the assay with EKVX NSCLC, 9.77% (active). For the same molecule, the growth in the assay with SN12C renal was 9.01% (active); in the assay on UO-31 renal, -29% (active); in the assay with TK-10 renal, 37%; with ACHN renal, -46.1% (active); with CAKI-1 renal, 4.31% (active); in the assay on CCRF-CEM leukemia, 10.1%. Besides, in the assay with MOLT-4 leukemia, the growth is -0.594% (active).
For the molecule `COc1cc(/C=N/NC(=O)c2cnn3c2NC(c2ccccc2)C3)ccc1OCc1ccccc1` (configuration not stated), the growth in the assay on HCT-15 colon was 2.36% (active); in the assay on HT29 colon it was -35.6% (active); with SNB-75 CNS, 26.1%; with SNB-19 CNS, 19.3%; in the assay with U251 CNS, 4.86% (active); in the assay on PC-3 prostate, -31% (active). The growth in the assay with SK-MEL-5 melanoma is 5.94% (active); in the assay on UACC-62 melanoma, -33.7% (active); with LOX IMVI melanoma, 22%; in the assay with SK-MEL-28 melanoma, 24.1%; in the assay with SK-MEL-2 melanoma it was 6.28% (active); in the assay on EKVX NSCLC, 32.1%. In addition, the growth with SN12C renal is 29.2%; with UO-31 renal, 32.6%; in the assay with TK-10 renal, -0.854% (active); in the assay on ACHN renal, 10.7%; with CAKI-1 renal, 0.476% (active); with CCRF-CEM leukemia, 17.1%. Besides, in the assay on MOLT-4 leukemia, the growth was 14.7%.
Regarding `C=CCN1C(=O)/C(=C/C(=O)OC)S/C1=N\NC(=O)c1cc2ccc1/C=C\c1ccc(cc1)/C=C\2`, the growth was 66.9% in the assay with HCT-15 colon; 46% with HT29 colon; 78.1% in the assay with SNB-75 CNS; 84.7% in the assay on SNB-19 CNS; 81.8% in the assay on U251 CNS; 48.4% with PC-3 prostate. Further, the growth is 92.5% in the assay with SK-MEL-5 melanoma; 77.2% in the assay on UACC-62 melanoma; 78.8% in the assay with LOX IMVI melanoma; 102% with SK-MEL-28 melanoma; 97.3% with SK-MEL-2 melanoma; 90.8% in the assay with EKVX NSCLC. Moreover, the growth in the assay on SN12C renal was 86.9%; in the assay with UO-31 renal, 75.4%; in the assay on TK-10 renal it was 108%; in the assay with ACHN renal, 87.9%; in the assay on CAKI-1 renal, 87.8%; with CCRF-CEM leukemia it was 22.9%. Besides, in the assay with MOLT-4 leukemia, the growth is 35.4%.
For `N/C(=N\C(N)=N\c1nc2ccccc2s1)c1cnccn1`, the growth in the assay on HCT-15 colon was 11.6%; in the assay with HT29 colon it was 24.1%; in the assay on SNB-75 CNS, 35.8%; in the assay with SNB-19 CNS, 37.4%; in the assay on U251 CNS, 35.1%; in the assay with PC-3 prostate, 31.1%. The growth is -48.5% (active) in the assay on SK-MEL-5 melanoma; -20.8% (active) in the assay with UACC-62 melanoma; 15.1% with LOX IMVI melanoma; 21.6% in the assay with SK-MEL-28 melanoma; 3% (active) with SK-MEL-2 melanoma; 48% with EKVX NSCLC. For the same molecule, the growth is 36.7% in the assay on SN12C renal; -12.9% (active) in the assay on UO-31 renal; 37.9% with TK-10 renal; 26.2% in the assay with ACHN renal; 15.5% in the assay with CAKI-1 renal; 14.6% in the assay on CCRF-CEM leukemia. Moreover, the growth with MOLT-4 leukemia was 8.63% (active).
On to `COc1ccc(-c2[nH][nH]c(=O)c2-c2nc3ccccc3s2)cc1`, for which the growth with HCT-15 colon is 95.4%; in the assay on HT29 colon, 106%; in the assay with SNB-75 CNS it was 88.9%; in the assay with SNB-19 CNS, 102%; in the assay on U251 CNS, 101%; in the assay on PC-3 prostate, 102%. In addition, the growth with SK-MEL-5 melanoma is 102%; in the assay with UACC-62 melanoma, 98%; in the assay on LOX IMVI melanoma it was 99.9%; in the assay with SK-MEL-28 melanoma it was 112%; in the assay with SK-MEL-2 melanoma, 104%; with EKVX NSCLC, 99.9%. Further, the growth was 98.4% with SN12C renal; 86.6% in the assay on UO-31 renal; 108% in the assay with TK-10 renal; 106% in the assay with ACHN renal; 88% in the assay with CAKI-1 renal; 99.1% in the assay with CCRF-CEM leukemia. Further, in the assay with MOLT-4 leukemia, the growth is 102%.
